Records with an inconclusive call do not appear. Values without a mark were called inactive. Activity calls are given as the source filed them. Calls come from the whole dose curve; as a rule, active = well fitted curve in the direction sought with a large enough effect; inconclusive = small, poorly fitted or top-dose-only effect, or another doubt; inactive = no such curve, though single readings can be large; an effect the other way counts as inactive or inconclusive.

The target of assay [1] is Rap guanine nucleotide exchange factor 3 (Homo sapiens) (UniProt O95398). Put plainly: Confirmatory qHTS for antagonist of cAMP-regulated guanine nucleotide exchange factor 3 (EPAC1) (AID 1645880).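 For activity, negative = inhibition: plate controls were DMSO only for no effect and full effect of the ATA control for full effect.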 Note: nearly all actives have a fitted effect of over 55% in size. Note: potency is the fitted concentration of half-maximal effect. The conditions noted are these: EPAC1 Rap1B-BODIPY-GDP exchange, fluorescence; activity, negative = inhibition: at 115 µM (top of the series). The essentials:
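Nucleotide exchange uses 100 nM EPAC1, 250 nM RAP1B-BODIPY-GDP and 50 uM GDP, with compounds in a concentration-titration series. After 5 min at room temperature, fluorescence (480 nm ex/540 nm em) is read every 5 min for 30 min. Data are normalized to control ATA and DMSO.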
For orientation: In qHTS, concentration-response curves come from the screen itself.

For assay [2], the target named is Rap guanine nucleotide exchange factor 4 (Homo sapiens) (UniProt Q8WZA2). Put plainly: Confirmatory qHTS for agonist of cAMP-regulated guanine nucleotide exchange factor 4 (EPAC2) (AID 1645884). For activation: % is set by controls: 0 for no effect and ±100 for the full control effect.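 Note: nucleotide exchange releases bodipy-GDP from Rap1 and this lowers its fluorescence; nearly all actives have a fitted effect of over 65% in size.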 Note: potency is the fitted concentration of half-maximal effect.
The target is the same in assay [3]. Put plainly: Confirmatory qHTS for antagonist of cAMP-regulated guanine nucleotide exchange factor 4 (EPAC2) (AID 1645885). For activity change, negative = inhibition: % is set by controls: 0 for no effect and ±100 for the full control effect. Note: nearly all actives have a fitted effect of over 25% in size. Note: potency is the fitted concentration of half-maximal effect.
Assay [4] deals with Rap guanine nucleotide exchange factor 3 (Homo sapiens) (UniProt O95398). Description: Counterscreen qHTS for antagonist of cAMP-regulated guanine nucleotide exchange factor 3 (EPAC1) (AID 1645888).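 Note: fluorescence loss as bound BODIPY-GDP is released from Rap1B; % of control where 0% means no effect.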 The essentials:
(§1)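 Rap1B-BODIPY-GDP 250 nM + GDP 50 uM; cpds 7-pt, final 9.74 nM–152 uM (activator mode) or from 7.32 nM upwards (inhibitor mode); RT; FI 480/540 nm at 5 and 30 min, then ± cAMP, reread.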
(In general: Counterscreens check selectivity or assay interference.)

Assay [5] shares this target. Description: Counterscreen qHTS for agonist of cAMP-regulated guanine nucleotide exchange factor 3 (EPAC1) (AID 1645889). For activation: % of control where 0% means no effect. Note: nearly all actives have a fitted effect of over 40% in size. Note: potency is the fitted concentration of half-maximal effect. In outline: as §1

Chain of Rap guanine nucleotide exchange factor 3 (Homo sapiens) (O95398 whole entry, looked up): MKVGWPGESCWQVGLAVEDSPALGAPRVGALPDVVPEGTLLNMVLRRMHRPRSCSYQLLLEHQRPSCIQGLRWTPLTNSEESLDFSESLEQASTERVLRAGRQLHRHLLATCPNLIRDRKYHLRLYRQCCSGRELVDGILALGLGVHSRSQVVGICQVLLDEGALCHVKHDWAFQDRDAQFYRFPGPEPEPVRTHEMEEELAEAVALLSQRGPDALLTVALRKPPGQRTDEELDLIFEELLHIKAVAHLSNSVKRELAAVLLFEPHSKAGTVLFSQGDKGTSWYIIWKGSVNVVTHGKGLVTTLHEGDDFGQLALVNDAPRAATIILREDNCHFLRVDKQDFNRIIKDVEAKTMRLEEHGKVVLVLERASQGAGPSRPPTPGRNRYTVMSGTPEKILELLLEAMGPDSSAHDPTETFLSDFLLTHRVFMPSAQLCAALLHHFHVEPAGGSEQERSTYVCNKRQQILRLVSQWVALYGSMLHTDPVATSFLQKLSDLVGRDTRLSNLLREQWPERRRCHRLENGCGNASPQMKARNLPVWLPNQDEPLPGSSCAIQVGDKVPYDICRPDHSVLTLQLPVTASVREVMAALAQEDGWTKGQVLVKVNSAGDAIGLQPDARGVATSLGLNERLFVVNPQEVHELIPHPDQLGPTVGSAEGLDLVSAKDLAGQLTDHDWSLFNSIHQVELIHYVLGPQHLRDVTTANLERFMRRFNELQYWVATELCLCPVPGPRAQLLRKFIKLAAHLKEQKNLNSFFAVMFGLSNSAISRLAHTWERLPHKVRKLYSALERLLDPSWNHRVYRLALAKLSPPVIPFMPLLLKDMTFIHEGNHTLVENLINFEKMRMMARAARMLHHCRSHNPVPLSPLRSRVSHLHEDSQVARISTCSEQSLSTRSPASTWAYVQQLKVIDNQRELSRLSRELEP
Chain of Rap guanine nucleotide exchange factor 4 (Homo sapiens) (Q8WZA2 whole entry, looked up): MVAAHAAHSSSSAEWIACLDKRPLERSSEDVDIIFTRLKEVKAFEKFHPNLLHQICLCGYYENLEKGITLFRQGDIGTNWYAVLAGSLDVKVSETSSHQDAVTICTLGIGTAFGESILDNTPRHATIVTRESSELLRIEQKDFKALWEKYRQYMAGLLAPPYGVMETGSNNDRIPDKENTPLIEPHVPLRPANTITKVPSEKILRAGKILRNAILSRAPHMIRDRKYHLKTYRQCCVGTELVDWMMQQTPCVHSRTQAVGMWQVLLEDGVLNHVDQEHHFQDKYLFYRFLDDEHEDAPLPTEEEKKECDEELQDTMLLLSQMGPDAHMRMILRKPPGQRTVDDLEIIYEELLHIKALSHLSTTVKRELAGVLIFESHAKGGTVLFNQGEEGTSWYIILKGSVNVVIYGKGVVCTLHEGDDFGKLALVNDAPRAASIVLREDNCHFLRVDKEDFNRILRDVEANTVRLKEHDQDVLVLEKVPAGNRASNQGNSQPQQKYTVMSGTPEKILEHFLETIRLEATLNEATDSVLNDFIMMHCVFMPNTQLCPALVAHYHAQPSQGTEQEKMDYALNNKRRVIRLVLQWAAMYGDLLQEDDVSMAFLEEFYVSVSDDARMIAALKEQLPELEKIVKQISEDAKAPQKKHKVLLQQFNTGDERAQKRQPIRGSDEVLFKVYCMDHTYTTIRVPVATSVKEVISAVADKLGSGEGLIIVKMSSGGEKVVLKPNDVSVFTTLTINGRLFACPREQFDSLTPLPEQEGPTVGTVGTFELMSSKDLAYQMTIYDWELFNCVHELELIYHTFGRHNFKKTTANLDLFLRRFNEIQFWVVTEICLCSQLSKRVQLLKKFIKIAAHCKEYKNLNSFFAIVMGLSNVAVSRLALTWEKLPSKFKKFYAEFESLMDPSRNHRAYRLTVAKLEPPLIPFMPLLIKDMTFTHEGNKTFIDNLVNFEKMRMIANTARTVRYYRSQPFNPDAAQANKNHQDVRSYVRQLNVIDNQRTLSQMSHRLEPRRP

On to `COc1ccc(C)cc1CN1C(=O)c2ccccc2C1=O`, for which the Potency entry in assay [1] and in assay [3] was “inactive” throughout. The activation in assay [2] was -0.218% [at 17.1 µM, percent relative to cAMP agonist control]; in assay [5], 12.1% [at 30.8 µM]. In addition, the activity change, negative = inhibition in assay [4] was -7.92% [at 30.8 µM].
For `N=C1/C(=C/c2coc3ccccc3c2=O)C(=O)N=C2SC(c3ccco3)=NN12`, the Potency entry in assay [1], in assay [2], in assay [3] and in assay [4] was “inactive” in each case. The Potency in assay [5] is 39.8 µM (active).
Consider `O=[N+]([O-])c1ccc(N(c2ccccc2)c2ccccc2)cc1`, for which the Potency entry in assay [1] and in assay [3] was “inactive” each time. Also, the activation in assay [2] is 3.9% [at 17.1 µM, percent relative to cAMP agonist control]; in assay [5] it was 15.8% [at 30.8 µM]. Besides, in assay [4], the activity change, negative = inhibition was -24.8% [at 30.8 µM].
As for `COC(=O)c1c(SC)nc2ccccc2c1OCc1ccc(C)cc1C`, the Potency entry in assay [1], in assay [2], in assay [3], in assay [4] and in assay [5] was “inactive” throughout.
As for `COc1ccc(N=Cc2sc(O)c3ccccc23)cc1`, the Potency result in assay [1] and in assay [3] was “inactive” each time. Further, the activation in assay [2] was 2.81% [at 17.1 µM, percent relative to cAMP agonist control]; in assay [5] it was 29% [at 30.8 µM]. Also, the activity change, negative = inhibition in assay [4] is 46.8% [at 30.8 µM].
With `CCOc1cc(/C=C2\CCCc3c2nc2ccccc2c3C(=O)O)ccc1OC`, the Potency entry in assay [1], in assay [3] and in assay [4] was “inactive” throughout. The values for the Potency in assay [2] and in assay [5] were 112 µM (active) and 100 µM (active), respectively.
In the case of `Cc1ccccc1-n1c(O)c(/C=C/C=Nc2ccccc2)c(=O)[nH]c1=O`, the Potency result in assay [1], in assay [3] and in assay [4] was “inactive” each time. For the same compound, the Potency is 112 µM (active) in assay [2] and 39.8 µM (active) in assay [5].
In the case of `CN1/C(=C/C=C(C#N)C#N)C(C)(C)c2ccccc21`, the Potency entry in assay [1] and in assay [3] was “inactive” throughout. In addition, the activation was -11.9% [at 17.1 µM, percent relative to cAMP agonist control] in assay [2] and -347% [at 30.8 µM] in assay [5]. The activity change, negative = inhibition in assay [4] is 214% [at 30.8 µM].
As for `O=C(Cc1nc2ccccc2[nH]c1=O)c1ccccc1`, the Potency entry in assay [1], in assay [3], in assay [4] and in assay [5] was “inactive” in each case. In assay [2], the Potency was 100 µM (active).
Turning to `CCCN1C(=O)S/C(=C/c2ccc(N3CCOCC3)o2)C1=O`, the Potency result in assay [1], in assay [4] and in assay [5] was “inactive” in each case. For the same compound, the Potency was 112 µM (active) in assay [2] and 67.5 µM (active) in assay [3].
Take `COc1ccc(NC(=O)/C(C#N)=C\c2ccc(OCc3ccc(C(=O)O)cc3)c(OC)c2)cc1`: in assay [1], the Potency is 67.5 µM (active). In addition, the Potency entry in assay [2], in assay [3], in assay [4] and in assay [5] was “inactive” in each case.
On to `COc1ccc(N=Cc2c(O)n(-c3cccc(C)n3)c(=O)c3ccccc23)c(OC)c1`, for which the Potency entry in assay [1] and in assay [3] was “inactive” in each case. Besides, the activation in assay [2] was -25.1% [at 17.1 µM, percent relative to cAMP agonist control]; in assay [5], 19.8% [at 30.8 µM]. The activity change, negative = inhibition in assay [4] is 31% [at 30.8 µM].
As for `Cc1ccc(-c2csc3ncnc(Nc4ccc(C(=O)O)cc4)c23)cc1`, the Potency result in assay [1], in assay [2], in assay [3], in assay [4] and in assay [5] was “inactive” throughout.
As for `O=C(Cn1c(=O)n(-c2ccccc2)c(=O)c2c3c(sc21)CCC3)c1ccc(Br)cc1`, the Potency entry in assay [1], in assay [2], in assay [3], in assay [4] and in assay [5] was “inactive” each time.
On to `COc1ccc2oc(C)c(C(=O)c3ccccc3)c2c1`, for which the Potency entry in assay [1] and in assay [3] was “inactive” in each case. Besides, the activation is 5.91% [at 17.1 µM, percent relative to cAMP agonist control] in assay [2] and 7.36% [at 30.8 µM] in assay [5]. Further, the activity change, negative = inhibition in assay [4] was 1.7% [at 30.8 µM].
With `NC(=O)c1c(NC(=O)c2ccccc2)sc2c1CCN(Cc1ccccc1)C2`, the Potency entry in assay [1] and in assay [4] was “inactive” throughout. In addition, the values for the Potency in assay [2], in assay [3] and in assay [5] were 112 µM (active), 84.9 µM (active) and 39.8 µM (active), respectively.
As to `CC(=O)NC(c1cccc(F)c1)c1nc(-c2ccccc2)cs1` (stereo not given), the Potency entry in assay [1] and in assay [3] was “inactive” each time. The activation in assay [2] is 10% [at 17.1 µM, percent relative to cAMP agonist control]; in assay [5], 45.7% [at 30.8 µM]. In assay [4], the activity change, negative = inhibition was -20.8% [at 30.8 µM].
Take `O=C(OCCN1C(=O)c2cccc3c(N4CCOCC4)ccc(c23)C1=O)c1ccccc1Cl`: the Potency entry in assay [1] and in assay [3] was “inactive” in each case. For the same compound, the activation in assay [2] is 17.6% [at 17.1 µM, percent relative to cAMP agonist control]. The activity change, negative = inhibition in assay [4] was 1.86% [at 30.8 µM]. Also, in assay [5], the Potency was 11.2 µM (active).
With `CC(C)n1cc(/C=C/c2cc[n+](C)cc2)c2ccccc21`, the Potency result in assay [1], in assay [3] and in assay [4] was “inactive” each time. Further, the Potency was 112 µM (active) in assay [2] and 56.2 µM (active) in assay [5].
For `N=C1/C(=C\c2coc3ccc(O)cc3c2=O)C(=O)N=C2SC=CN12`, the Potency result in assay [1], in assay [3] and in assay [4] was “inactive” in each case. The Potency in assay [2] is 112 µM (active); in assay [5], 44.7 µM (active).
Consider `COC(=O)c1cc(NC(=O)c2ccccc2)c(=O)oc1C/C=N\OCc1ccc(Cl)cc1Cl`, for which the Potency entry in assay [1] and in assay [3] was “inactive” throughout. Besides, the activation is -1.43% [at 17.1 µM, percent relative to cAMP agonist control] in assay [2] and 26% [at 30.8 µM] in assay [5]. Besides, the activity change, negative = inhibition in assay [4] is -10.8% [at 30.8 µM].
`Cc1ccc(N2C(=O)c3cccc4c(N)ccc(c34)C2=O)c2cccnc12`: the Potency result in assay [1], in assay [3] and in assay [4] was “inactive” throughout. Further, the Potency was 112 µM (active) in assay [2] and 10 µM (active) in assay [5].
In the case of `COc1ccc(CN(C)C(=O)CC(c2ccccc2)c2ccccc2)cc1`, the Potency entry in assay [1], in assay [2], in assay [3], in assay [4] and in assay [5] was “inactive” in each case.
For `C(=C(c1ccccc1)c1ccccc1)c1ccccn1`, the Potency entry in assay [1], in assay [2], in assay [4] and in assay [5] was “inactive” throughout. The Potency in assay [3] is 84.9 µM (active).

Values taken from PubChem BioAssay (NCATS).
